Screening data from PubChem BioAssay.
Only some compounds are listed: those with a hit (about 17% of all), similar ones and a draw of the others.
HepG2 tox = counter-screen for TGF-b inhibitors: cytotoxicity in HepG2 cells. HepG2 CAGA-GFP viability, ATP luminescence, 18 h. Potency, µM (titrated, usually from 46.1 µM), for inactives: at the top dose activity change, negative = cytotoxicity, most hits filed as cytotoxic. 410,000 tested, 0.76% active
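HepG2 CAGA-GFP cells (1000/well, DMEM with 1% FBS) received compound, then TGF-beta at 500 pg/mL final, and were incubated 18 hours at 37 degrees C. Viability was read by CellTiter-Glo luminescence. Media-only wells were set as complete cell-killing and DMSO as no toxicity.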
TDP1 cell noCPT = qHTS for Inhibitors of human tyrosyl-DNA phosphodiesterase 1 (TDP1): qHTS in cells in absence of CPT. DT40 Tdp1-/- hTDP1 cells, no CPT, ATP luminescence, 48 h. Potency, µM (doses to about 46.2 µM), inactives show at the highest dose activity change, negative = growth inhibition, actives largely listed as inhibitors. 420,000 tested, 15% active. AID 686978, 2013; also: % is scaled to controls: 0 for no effect and ±100 for the full control effect; nearly all actives have a fitted effect of over 55% in size
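Seeded 400 DT40-hTDP1 cells/well (vehicle DMSO, no 20 nM CPT); pinned compounds; ≥48 hr at 37 °C; CellTiter-Glo luminescence as viability measure.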
TGFb inhibitor = blocks TGF-b signaling; HepG2 CAGA-GFP TGF-b/SMAD3 reporter, GFP fluorescence, 18 h; TGF-beta stimulated, 500 pg/mL final; 410,000 tested, 1.2% active; Potency, µM (highest dose often 46.1 µM), for the others: top-dose activity, negative = inhibition, actives largely listed as inhibitors; AID 588855; also: % is scaled to controls: 0 for no effect and ±100 for the full control effect; nearly all actives have a fitted effect of over 65% in size
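Using HEPG2 CAGA-GFP reporter cells at 1000 cells/well, we pinned test compounds, stimulated with recombinant TGF-beta (500 pg/mL final) and measured total well GFP after 18 h.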
HT1080 IDH1KD tx = HT-1080 IDH1 knockdown cell toxicity (counter line). HT-1080 IDH1 knockdown viability, ATP luminescence, 48 h. Potency, µM (series often up to 46.1 µM), without a hit: at the top dose activity, negative = toxicity, most hits filed as cytotoxic. 360,000 tested, 2% active;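 also: 0% = DMSO wells and -100% = cell-free medium wells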
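% activity derives from luminescence (CellTiter-Glo), normalised to DMSO and no-cell wells. HT-1080-IDH1KD cells, 750/well, had 48 h compound exposure at 37 °C.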
DT40 TDP1 CPT = growth inhibition of DT40 Tdp1-/-;hTDP1 cells with camptothecin (screen for TDP1 inhibitors); chicken DT40 Tdp1-/-;hTDP1 cells + 20 nM CPT, ATP luminescence, 48 h; Potency, µM (top dose mostly 46.2 µM), without a hit: at the highest dose activity change, negative = growth inhibition, actives largely listed as inhibitors; 420,000 tested, 12% active; also: % is scaled to controls: 0 for no effect and ±100 for the full control effect; nearly all actives have a fitted effect of over 55% in size
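Chicken DT40 Tdp1-/- cells stably complemented with human TDP1 were seeded at 400 cells/well in medium containing 20 nM camptothecin, exposed to pin-transferred compounds, and grown at 37 °C for at least 48 hr. Viability was read as ATP luminescence.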
HT1080NT lethal = kills 2HG-producing HT-1080-NT fibrosarcoma cells; HT-1080-NT fibrosarcoma viability, CellTiter-Glo ATP luminescence, 48 h; Potency, µM (top dose mostly 46.1 µM), for inactives: top-dose activity, negative = less viability, usual class: cytotoxic; 360,000 tested, 1.6% active; AID 686970;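 also: NT is the 2HG producing partner of a matched IDH1 knockdown line; 0% = DMSO-treated cells and -100% = media-only wells without cells; nearly all actives have a fitted effect of over 55% in size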
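Read-out is CellTiter-Glo luminescence after 10 minutes at room temperature, following 48 hours' compound treatment of HT-1080-NT cells (750 cells/well, RPMI, 5% FBS, 37 degrees C).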
Starred values were filed as active, the others as inactive; u = inconclusive; x = no result given; [ ] = dose if it differs, or a comment. Calls follow the shape of the dose curve; as a rule, active = well fitted curve in the direction sought with a large enough effect; inconclusive = small, poorly fitted or top-dose-only effect, or another doubt; inactive = no such curve, though single readings can be large; an effect the other way counts as inactive or inconclusive. Potency is read from the fitted curve at half-maximal effect.

SMILES	HepG2 tox	TDP1 cell noCPT	TGFb inhibitor	HT1080 IDH1KD tx	DT40 TDP1 CPT	HT1080NT lethal
COc1cc(C(=O)N2CCc3c([nH]c4ccccc34)C2c2ccccc2)cc(OC)c1OC (centres undefined)	-12.3%	6.51µM*	u	x	7.31µM*	x
Cc1ccc(S(=O)(=O)N2CCN(C(=O)COC(=O)C3CCC3)CC2)c(C)c1	-1.4%	-8.1%	-2.7%	2.0%	-8.9%	5.5%
COc1ccc(C(=O)CSC#N)cc1OC	-41.8%	2.91µM*	u	20.6µM*	3.26µM*	u
CC(=O)c1ccc(Sc2nnnn2-c2ccccc2)c([N+](=O)[O-])c1	-80.2%	2.31µM*	0.0%	u	2.59µM*	-17.5%
O=[N+]([O-])c1ccc2nc(C(O)C(O)c3nc4ccc([N+](=O)[O-])cc4[nH]3)[nH]c2c1 (centres undefined)	-11.7%	-27.5%	14.2%	-8.9%	-17.4%	-4.3%
N#C/C(=C\c1ccc(O)c(O)c1)C(=O)Nc1ccccc1	-20.1%	10µM*	28.5%	u	23.7µM*	-17.4%
C[C@@H]1CN([C@H](C)CO)C(=O)CCCn2nncc2CO[C@H]1CN(C)Cc1cccc(O)c1	-2.3%	-4.6%	-4.8%	0.6%	3.0%	-0.1%
CC(C)C[C@H]1CN(CCCC[C@H]2CNC(=O)C(=O)N2CC2CCCCC2)C(=O)C(=O)N1CC1CCCCC1	x	u	x	1.3%	u	13.7%
CCOC(=O)c1sc(Nc2nc3cc4c(cc3s2)OCO4)cc1C	-1.8%	-14.9%	-5.7%	-18.0%	-1.3%	-19.1%
Cn1c(=O)cc(SCC(=O)NCc2ccc(F)cc2)c2ccc(Cl)cc21	-20.1%	3.26µM*	-4.6%	x	2.59µM*	x
COc1ccc(-c2cc(C(C)=O)c(C)n2CCC(=O)Nc2cccc(C)c2C)cc1	-2.6%	u	0.0%	x	u	x
Cc1nccn1-c1ccc(C(F)(F)F)cc1[N+](=O)[O-]	3.8%	u	-1.1%	14.0%	-12.9%	-4.6%
CCOc1ccccc1-c1nc(-c2ccc(NC(=O)c3ccc(Br)o3)cc2)no1	3.1%	u	-0.3%	u	23.1µM*	u
COc1ccc(F)cc1-c1cc(C(=O)NCc2ccc(C(F)(F)F)cc2)[nH]n1	-20.6%	16.4µM*	u	u	23.1µM*	u
N#Cc1ccccc1S(=O)(=O)N1CCN(CC(O)COc2ccccc2F)CC1 (centres undefined)	-4.9%	-10.1%	-6.1%	7.1%	-3.9%	9.6%
O=C(C1=NOC(CNc2ncc(C(F)(F)F)cc2Cl)C1)N1CCOCC1 (centres undefined)	8.0%	-9.2%	12.4%	-11.0%	0.461µM*	-0.8%
Cc1ccc([C@H]2C(C#N)=C(N)Oc3cc(C)oc(=O)c32)o1	2.4%	23.1µM*	4.1%	-8.2%	16.4µM*	u
COc1ccc(NS(=O)(=O)c2ccc3[nH]c4c(c3c2)CCCCC4)cc1	-59.2%	23.1µM*	u	x	16.4µM*	x
COc1ccccc1OCC(=O)Nc1ccc(O)cc1C(=O)O	-13.0%	6.9%	7.2%	-4.0%[9.24 µM]	-1.7%	12.0%
COc1ccc(C2CC(=O)C3=C(C2)NC(C)=C(C(=O)Nc2ccccc2C)C3c2coc3ccc(C)cc3c2=O)cc1OC (centres undefined)	1.5%	u	-22.7%	u	20.6µM*	-25.6%
Cc1ccc(-n2ncc3c(N(CC(C)C)CC(C)C)ncnc32)c(C)c1	-42.4%	u	-14.5%	x	20.6µM*	x
C/C(=N\O)c1ccc(Cl)c(Cl)c1	-0.1%	8.9%	2.5%	12.6%	5.3%	1.9%
COc1ccc(NCc2cc3ccccc3[nH]c2=O)cc1	-16.1%	u	-8.5%	-22.4%	u	-8.2%
COc1cc(C(=O)Nc2nnc(-c3sccc3C)s2)cc(OC)c1OC	-45.3%	-21.8%	-10.6%	14.6µM*	u	u
O=S(=O)(c1ccccc1)N1CCC[C@@]2(CCN(c3ccncc3)C2)C1	x	18.4µM*	x	x	u	x
SMILES	HepG2 tox	TDP1 cell noCPT	TGFb inhibitor	HT1080 IDH1KD tx	DT40 TDP1 CPT	HT1080NT lethal
CCCCn1c(N)c(N(CC(C)C)C(=O)CSCc2cccc(C)c2)c(=O)[nH]c1=O	-76.6%	10.5%	18.9%	-9.0%	22.9%	1.7%
Cc1cccc2cc(CN(CCCN(C)C)C(=S)NCCc3ccccc3)c(=O)[nH]c12	5.1%	16.4µM*	-29.4%	-17.9%	20.6µM*	-20.3%
O=C(NCc1ccccc1F)Nc1ccc([N+](=O)[O-])cc1	-8.3%	25.9µM*	2.4%	-3.8%	u	-10.0%
COc1ccc(-c2csc(NC(=O)c3ccoc3C)n2)cc1	0.2%	11.6µM*	u	-28.6%	-26.4%	20.4%
CC1(C)SC(=S)N(/N=C/c2ccccc2O)C1N(O)C(=O)Nc1ccccc1 (centres undefined)	-29.4%	16.4µM*	u	u	11.6µM*	18.4µM*
CC1CCCC2(C1)NC(=S)c1c(sc3c1CCCC3)N2 (centres undefined)	0.4%	3.66µM*	-4.2%	-4.4%	u	-11.2%
CCn1c(=O)c(=O)n(CC)c2cc(N3CCCCC3)c(NC(=O)c3cccc(OC)c3)cc21	2.4%	-23.7%	15.1%	x	-0.8%	x
O=C(NCc1ccccc1)/C(=C\c1cccc([N+](=O)[O-])c1)NC(=O)c1ccco1	-2.4%	4.0%	-26.5%	-1.5%	-11.8%	-0.5%
CCN1C(=O)[C@H]2[C@@H](c3ccc(-c4ccc(C(C)=O)cc4)c(OC)c3)N[C@@](Cc3ccccc3)(C(=O)OC)[C@H]2C1=O	1.1%	u	6.3%	-1.9%	u	-12.4%
O=C(NN=Cc1cc([N+](=O)[O-])ccc1O)c1cccc2ccccc12	-35.1%	7.31µM*	u	6.51µM*	7.31µM*	u
CC1(C)CC(=O)C=C(c2n[nH]nc2-c2ccc(F)c(F)c2)C1	-4.3%	-26.5%	4.2%	8.3%	-12.7%	2.1%
O=c1[nH]cnc2c1ncn2[C@@H]1O[C@H](CO)[C@@H](O)[C@H]1O	27.3%	17.2%	9.7%	19.5%	-9.3%	u
CN1CCN(c2ncc3nc(-c4cc(F)cc(F)c4)c(=O)n(C4CC4)c3n2)CC1	x	-18.0%	x	x	u	x
O=C(Nc1cccc(C(F)(F)F)c1)c1cccnc1N1CCN(CCO)CC1	-12.8%	-19.2%	-5.2%	-7.9%	9.6%	-6.0%
Cc1ccc(NS(=O)(=O)c2ccc3c(c2)NC(=O)C(C)C(=O)N3)cc1C (centres undefined)	-6.1%	18.4µM*	18.6%	-20.1%	u	-29.5%
